This note sets out measurements from PubChem BioAssay AID540336 (Broad Institute, 2011).

Several values for one entry are separate records, joined by “and”; a condition that tells them apart may be missing. Equal entries are not always repeated. The whole screen tested about 330,000 compounds, of which about 520 (0.16%) were called active.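 Rule for the calls: active = inhibition of at least 50% in every replicate; inconclusive = best replicate reaches 50% inhibition but some replicates fall short; inactive = the rest.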 The entries come from a sample that favours actives as a whole. Some structures have more than one record in an assay (separate samples or runs), and their calls can disagree.

The term inhibition denotes the relative decrease from the control value, in per cent.

Chain of Histone acetyltransferase RTT109 (Candida albicans (strain SC5314 / ATCC MYA-2876)) (Q5AAJ8 whole entry, looked up): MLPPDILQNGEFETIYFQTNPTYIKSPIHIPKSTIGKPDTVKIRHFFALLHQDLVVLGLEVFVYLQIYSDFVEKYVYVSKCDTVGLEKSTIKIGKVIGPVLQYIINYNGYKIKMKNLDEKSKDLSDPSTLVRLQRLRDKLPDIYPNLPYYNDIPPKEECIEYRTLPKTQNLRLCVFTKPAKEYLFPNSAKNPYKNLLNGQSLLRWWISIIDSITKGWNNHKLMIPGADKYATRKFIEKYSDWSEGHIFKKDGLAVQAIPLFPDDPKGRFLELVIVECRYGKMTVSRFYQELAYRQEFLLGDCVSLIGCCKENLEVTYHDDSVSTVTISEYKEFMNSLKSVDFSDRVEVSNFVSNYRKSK

This assay concerns the target Histone acetyltransferase RTT109 (Candida albicans (strain SC5314 / ATCC MYA-2876)) (UniProt Q5AAJ8). Put plainly: Rtt109-Vps75 histone acetyltransferase blockade – biochemical, ThioGlo CoA-SH fluorescence, plate reader, primary screen (AID 540336). Particulars: purified Rtt109/Vps75, ThioGlo CoA-SH fluorescence, 4 h; at 34.9 µM; stronger effect = higher value.
As for `CN(C(=O)CN1C(=O)/C(=C/c2ccc(Cl)cc2)SC1=S)C1CCS(=O)(=O)C1` (centres undefined), the inhibition is -24.5% (inactive).
Turning to `O=C(CCCN1C(=O)/C(=C/c2cccs2)SC1=S)Nc1ccc(O)cc1`, the inhibition was 3.39% (inactive).
Turning to `COc1cc(/C=C/C(=O)OCC(=O)NC2CC2)cc(OC)c1OC`, the inhibition is 10.9% (inactive).
With `CC(C(=O)Nc1ccc(O)c(C(=O)O)c1)N1C(=O)/C(=C/c2cccs2)SC1=S` (centres undefined), the inhibition was 81.1% (active).
For the compound `COc1ccc(CNC(=O)COC(=O)C2=Cc3ccccc3OC2)cc1`, the inhibition is 7.22% (inactive).
For `O=C(NCCCN1CCCCCC1)C1CC(=O)N(C2CCCC2)C1` (centres undefined), the inhibition was 32.5% (inactive).
Turning to `COc1cccc2sc(N(CCCN(C)C)C(=O)CCS(=O)(=O)c3ccccc3)nc12`, the inhibition was 83.9% (active).
As for `O=C1OCC2=C1C(c1ccc(Cl)cc1)c1cc3c(cc1O2)OCO3` (centres undefined), the inhibition is 8.44% (inactive).
Take `CCOc1cc(C=NNC(=O)CCCC(=O)NN=Cc2ccc(O)c(OCC)c2)ccc1O`: the inhibition was 3.06% (inactive).
As to `NC(=O)c1ncn([C@@H]2O[C@H](CN=C3NS(=O)(=O)c4ccccc43)[C@@H](O)[C@H]2O)n1`, the inhibition was -1.34% (inactive).
In the case of `CC(C=Cc1ccccc1)=NNS(=O)(=O)c1ccc([N+](=O)[O-])cc1`, the inhibition was -0.601% (inactive).
Turning to `Cc1ccc(C(C[N+](=O)[O-])c2c(C)cc3ccccn23)cc1` (centres undefined), the inhibition is 2.3% (inactive).
As for `COc1cccc(C=CC(=O)C=CC=Cc2ccccc2)c1`, the inhibition is -4.82% (inactive).
On to `CCCCC(=O)NC(c1ccc(OC)c(OC)c1)c1ccc2cccnc2c1O` (centres undefined), for which the inhibition is -3.23% (inactive).
For `CC1(C)N=C(N)NC(Nc2ccc(Cl)cc2)=N1` the value was -1.08% (inactive).
On to `C=CCNC(=O)C12CC3CC(C1)CC(C(=O)NCC=C)(C3)C2`, for which the inhibition was -14.4% (inactive).
On to `O=C(NCC(=O)N1CCCC(C(F)(F)F)C1)c1ccccc1F` (centres undefined), for which the inhibition is -12.6% (inactive).
Take `Cc1nn(-c2ccc(F)cc2)c(Cl)c1/C=C(/CCC(=O)O)c1nc2ccccc2s1`: the inhibition is 3.42% (inactive).
As for `COc1cccc2sc(N(CCCN(C)C)C(=O)C(c3ccccc3)c3ccccc3)nc12`, the figure is -2% (inactive); as for `Cc1cccc(C=CC(=O)c2ccc(Cl)cc2)c1`, -3.33% (inactive); as for `Cc1c(CCOC(=O)CC23CC4CC(CC(C)(C4)C2)C3)sc[n+]1Cc1ccc([N+](=O)[O-])cc1`, 64.3% (active) and -8% (inactive).
As for `Cc1nn(-c2ncccn2)c2c1C(=O)CC(C)(C)C2Br` (centres undefined), the figure is 8.81% (inactive).
For `Cc1cn(C2CC(O)C(CO)O2)c(=O)n(CCCc2ccccc2)c1=O` (centres undefined) the value was 5.62% (inactive); for `O=C(Nc1c(Br)cc2c(c1Br)Cc1ccccc1-2)C(F)(F)F`, -19.3% (inactive).
Take `Cn1cc(C2OC(=O)c3ccccc32)c2ccccc21` (centres undefined): the inhibition was 0.802% (inactive).
For `Cc1cccc(CC2(O)C(=O)Nc3ccccc32)n1` (centres undefined), the inhibition was -2.36% (inactive).
As for `COc1ccc(CCC(=O)Nc2ccc(Cl)c(S(=O)(=O)N3CCOCC3)c2)cc1OC`, the figure is 4.5% (inactive); as for `Cc1ccc(C(=O)O)c(NC=O)c1OCc1ccccc1`, 2.64% (inactive).
Turning to `O=C(NCCCN1CCN(c2ccccc2F)CC1)C1CCC(=O)N1C1CCCCC1` (centres undefined), the inhibition was 58.1% (active).
For `O=C(Nc1ccc2c(c1)OCCO2)C1CCCN(c2ncccn2)C1` (centres undefined) the value was -8.66% (inactive); for `C[C@H](O)[C@@H]1C(=O)N2CCc3ccc(N4CCOCC4)cc3[C@@H]2C[C@@H]1N(C)C(=O)C(C)(C)C`, 0.072% (inactive).
Consider `Oc1c(C(c2ccccn2)N2CCOCC2)ccc2cccnc12` (centres undefined), for which the inhibition was 51.7% (active).
As for `COc1ccc(/C=C2\SC(=O)N(CCC(=O)NC3CCS(=O)(=O)C3)C2=O)cc1` (centres undefined), the figure is 11.3% (inactive); as for `COc1ccccc1NC(=O)CSc1nc2sc3c(c2c(=O)n1-c1ccccc1)CCN(C)C3`, 59.4% (active); as for `CC(C)(C)OC(=O)N1CCC(C(=O)Nc2cccc(C(=O)NCCc3ccccc3)c2)CC1`, 15.4% (inactive).
Regarding `COc1ccc(/C=C2/CCCc3ccccc3C2=O)cc1`, the inhibition is -1.83% (inactive).
Regarding `CC1(C)CC(CCC(=O)Nc2ccccc2Cl)C(=O)O1` (centres undefined), the inhibition is -18.6% (inactive).
Consider `Oc1c(Cl)cc(Cl)c(Cl)c1Cc1c(O)c(Cl)cc(Cl)c1Cl`, for which the inhibition is 70.6% (active).
In the case of `Cc1cc(C)nc(N2CCC(C(=O)Nc3ccc4c(c3)OCCO4)CC2)n1`, the inhibition was 54.4% (active).
As for `O=C(O)c1ccc([N+](=O)[O-])cc1Sc1ccsc1`, the inhibition was -13.5% (inactive).
As for `COC(=O)c1ccc(CNC(=O)Cn2cc(C)c(=O)[nH]c2=O)cc1`, the inhibition was -6.85% (inactive).
Consider `O=C(OCCOc1ccccc1Cl)c1cc(S(=O)(=O)N2CCCCC2)ccc1N1CCOCC1`, for which the inhibition is 2.25% (inactive).
As for `COc1ccc(CCNC(=O)c2ccc(NC(=O)CC3SC(N4CCCCC4)=NC3=O)cc2)cc1OC` (centres undefined), the inhibition was 9.04% (inactive).
As for `Cc1cccc(C2c3c(n(C)c(=O)n(C)c3=O)N=C3c4ccccc4C(=O)C32)c1` (centres undefined), the figure is 29.8% (inactive); as for `Cc1ccc2c(O)c(Cc3ccccc3)c(=O)[nH]c2n1`, 3.15% (inactive); as for `COc1cccc(-c2ccc(C#N)c(SCC(=O)NCCc3ccc(Cl)cc3)n2)c1`, 58.6% (active).
On to `C[N+]1(CC(O)COc2ccccc2)CCN(C(=O)c2ccc([N+](=O)[O-])cc2)CC1` (centres undefined), for which the inhibition was 52.5% (active).
As for `Cc1ccc(S(=O)(=O)N2CCN(C(=O)COC(=O)/C=C/c3cccc(Cl)c3)CC2)c(C)c1`, the inhibition was 5.03% (inactive).
Take `C=CCN1C=C(C(=O)c2ccccc2)C(=O)CC1`: the inhibition is 9.46% (inactive).
On to `COc1cc(/C=C/c2ccc(/C=C/c3cc(OC)c(OC)c(OC)c3)cc2)cc(OC)c1OC`, for which the inhibition is 1.49% (inactive).
In the case of `CCN(CC)S(=O)(=O)c1cccc(NC(=O)c2ccc(S(=O)(=O)N3CCCC3)cc2)c1`, the inhibition is -3.62% (inactive).
`O=C(Nc1ccc2c(c1)OCCO2)C1CCCC1`: the inhibition is -1.87% (inactive).
As for `COC(=O)c1c(NC(=O)C2CC(C)=C(C)CC2C(=O)O)sc2c1CCCCC2` (centres undefined), the figure is 56.5% (active); as for `COc1ccc(-c2ccc3c(c2)[C@@H]2C[C@H](N(C)S(=O)(=O)c4ccccc4)[C@H]([C@H](C)O)C(=O)N2CC3)cc1`, -7.44% (inactive).
For the compound `Cc1ccccc1Nc1nc(-c2cccnc2)cs1`, the inhibition is -4.39% (inactive).
For `O=[N+]([O-])c1ccc(N=NNc2ccc([N+](=O)[O-])cc2)cc1`, the inhibition is 2.16% (inactive).
In the case of `Cc1ccc(Cn2c(C)c3cnn(CC(=O)NCCN4CCOCC4)c(=O)c3c2C)cc1`, the inhibition is 4.07% (inactive).
For `CC(C(=O)NC1CCS(=O)(=O)C1)N1C(=O)/C(=C/c2ccc(Cl)cc2)SC1=S` (centres undefined) the value was 180% (active).
For `O=C(Nc1c(Br)cc2c(c1Br)Cc1cc([N+](=O)[O-])ccc1-2)C(Cl)Cl`, the inhibition was -4.04% (inactive).
Regarding `COc1ccccc1NC(=S)NC(=O)C(C)C`, the inhibition was -8.37% (inactive).
`CC12CCCCC1=CC(=O)CC2` (centres undefined): the inhibition is -10.3% (inactive).
For `O=C(NC(Cc1ccccc1)C(=O)N1CCCC(C(F)(F)F)C1)c1ccccc1` (centres undefined) the value was 8.65% (inactive).
As to `FC(F)(F)C1CCCN(c2nsc3ccccc23)C1` (centres undefined), the inhibition is 129% (active).
Regarding `CSCCC(NC(=O)COc1ccccc1)C(=O)OCc1ccc(Cl)cc1` (centres undefined), the inhibition was -1.24% (inactive).
Take `CN(C)/C=C(/C(=O)c1ccccc1)S(=O)(=O)c1ccc(Cl)cc1`: the inhibition is 0.945% (inactive).
For the compound `CCOC(=O)CCC(NC(=O)c1ccc(CNc2nc3cc(C(F)(F)F)ccc3nc2C(=O)OCC)cc1)C(=O)OCC` (centres undefined), the inhibition is 9.24% (inactive).
With `NC(=S)NN=C1CCCC(C(F)(F)F)C1` (centres undefined), the inhibition is 6.12% (inactive).
As for `O=C(c1cccnc1)N(Cc1ccccc1)C(=O)c1cccnc1`, the figure is 7.15% (inactive); as for `CCOC(=O)C1CCCN(C(=O)C2CCN(S(=O)(=O)c3ccc(Cl)c(C(F)(F)F)c3)CC2)C1` (centres undefined), 10.8% (inactive).
For `COc1ccccc1C(=O)c1ccccc1C(=O)c1ccccc1`, the inhibition was -0.662% (inactive).
Regarding `CCOC(=O)Cc1csc(NC(=O)CSc2ccc(Br)cc2)n1`, the inhibition is 2.14% (inactive).
As for `COc1cc2c(cc1OC)C(Nc1ccc(S(N)(=O)=O)cc1)=NC(C)(C)C2`, the figure is -0.292% (inactive).
Consider `COc1ccc(CCNC(=O)COC(=O)c2cnc(Cl)c(Cl)c2)cc1`, for which the inhibition was 9.18% (inactive).
`Cc1ccc(S(=O)(=O)N2CCC(C(=O)N3CCCCCCC3)CC2)cc1`: the inhibition is 1.29% (inactive).
On to `O=C(CC(=O)c1cccnc1)c1ccccc1`, for which the inhibition was 5.8% (inactive).
Consider `O=C(CCN1C(=O)/C(=C/c2cccs2)SC1=S)NNC(=O)c1cccc(O)c1`, for which the inhibition is 2.35% (inactive).
Consider `COc1ccc(C(CNC(=O)c2cc(S(=O)(=O)Nc3cccc(C)c3)ccc2C)N2CCCC2)cc1` (centres undefined), for which the inhibition was 22.1% (inactive).
As for `COc1ccc(S(=O)(=O)NC(C)C(=O)Nc2cccc([N+](=O)[O-])c2)cc1` (centres undefined), the figure is -0.177% (inactive).
With `O=C(OCCOc1ccccc1F)c1cc(S(=O)(=O)N2CCOCC2)ccc1F`, the inhibition was -4.81% (inactive).
On to `Oc1cccc(CCc2ccccn2)c1`, for which the inhibition was -14.8% (inactive).
Turning to `O=[N+]([O-])c1ccc(COc2ccccc2CN2CCOCC2)cc1`, the inhibition is 9.55% (inactive).
As for `Cc1c[n+]([O-])ccc1[N+](=O)[O-]`, the figure is -8.76% (inactive).
On to `COc1cccc(/C=N/Nc2ccc(S(=O)(=O)Nc3ccccc3C(=O)O)cc2[N+](=O)[O-])c1O`, for which the inhibition is 31.2% (inactive).
Regarding `CCOC(=O)c1ccccc1NC(=O)CSc1nc2c(sc(=S)n2CC)c(=O)[nH]1`, the inhibition was 12.6% (inactive).
Take `O=C(O)c1ccc(Cn2cnc3c(=S)nc[nH]c32)cc1`: the inhibition was 0.573% (inactive).
Turning to `COc1cc2c(cc1OC)C(C(C)C)=NC(C)(C)C2`, the inhibition is -260% (inactive).
For the compound `O=C(O)/C=C\C(=O)Nc1ccc(OCc2ccccc2)cc1`, the inhibition was 3.12% (inactive).
`OCCN1CCN(CCO)C1=S`: the inhibition was -2.55% (inactive).
As to `CC(=O)OC1CCC2C3CCC4=C(CC(F)C(=O)C4)C3CCC12C` (centres undefined), the inhibition was -7.91% (inactive).
